A selection: hits, their analogues and other compounds. The true share with any hit is near 3%.
ALOX12 inh: blocks human arachidonate 12S-lipoxygenase; 580,000 tested, 1.1% active; purified 12hLO, xylenol orange hydroperoxide absorbance; Potency, µM (titrated, usually from 108 µM), for the others: top-dose activity change, negative = inhibition, usual class: inhibitors; AID 1671190; P18054; active = well fitted inhibition curve with a large enough effect; inconclusive = small, poorly fitted or top-dose-only effect, or another doubt; inactive = no such curve, though single readings can be large or run the other way; also: potency is read from the fitted curve at half-maximal effect; % is scaled to controls: 0 for no effect and ±100 for the full control effect
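Purified human 12hLO at 150 nM in 25 mM Hepes, 0.01% Triton X-100, pH 7.0, preincubated 15 min at room temperature with compound. Reaction started with 40 uM arachidonic acid, 30 min at room temperature. Hydroperoxide measured by Fe-xylenol orange, 573/405 nm absorbance ratio.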
BCR signal inh: inhibitors of chronic active B-cell receptor signaling; Potency, µM (titrated, usually from 46.1 µM), inactives show at the highest dose activity change, negative = inhibition, hits mostly inhibitors; 340,000 tested, 0.05% active; ABC-DLBCL IkBa-CBG/CBR reporter, luminescence ratio, 4 h; active = well fitted inhibition curve with a large enough effect in the signal ratio, with a control signal flat, not every such curve was filed as active; inconclusive = small, poorly fitted or top-dose-only effect, or effect the other way, or a change in a side signal; the % refers to the signal ratio;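 also: potency is read from the fitted curve at half-maximal effect; plate controls were basal doxycycline-induced cells for no effect and cells given 10 µM MG132 for full effect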
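TMD8 ABC-DLBCL cells carrying doxycycline-inducible green luciferase fused to IkappaBalpha plus unfused red luciferase were exposed to compounds (up to 46 uM) for 4 hrs at 37C. Activity came from the overlap-corrected green/red luminescence ratio.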
ClpP mod: qHTS Assay for Activators of ClpP; 340,000 tested, 1.9% active; Potency, µM (titrated, usually from 57.5 µM), for the others: at the highest dose activity change, negative = active; ATP-dependent Clp protease proteolytic subunit (Bacillus subtilis (strain 168)), P80244; purified B. subtilis ClpP, FRET peptide cleavage, 20 min; active = well fitted falling curve with a large enough effect; inconclusive = small, poorly fitted or top-dose-only effect; inactive = no such curve, though single readings can be large or run the other way; also: potency is read from the fitted curve at half-maximal effect; the source files actives as falling curves though it sought activators and does not explain the sign; nearly all actives have a fitted effect of over 65% in size
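FRET quenching reversal measured ClpP activation: 10 microg/mL B. subtilis ClpP at pH 8 with the FRET-FV decapeptide, read at 430 nm after 320 nm excitation. The 20-min minus 0-min signal was scaled between DMSO/no-enzyme wells and ADEP (5.8 microM final).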
KCNH2 3.1 inh: KCNH2 3.1 (human) potassium channel inhibition | 340,000 tested, 0.95% active | AID 720553 | activity change, % (tested at about 1.8 µM) | U2OS KCNH2 3.1, thallium flux FluxOr; hits give low values;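 active = maximum activity change below -70%; inconclusive = maximum activity change from -70% to -50%; inactive = maximum activity change above -50%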;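 also: thallium influx rate constant from kinetic fluorescence after stimulation buffer; % is scaled to controls: 0 for no effect and ±100 for the full control effect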
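Channel expression came from 3.1 mutant virus (1.77 x 10^8 /mL) applied to suspended U2OS cells for 4 h. Flux was tracked with FluxOr dye plus Red40 quencher, and kinetic rate constants normalized to controls.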
LDHA inh: LDHA (human) enzyme inhibition | 480,000 tested, 0.15% active | AID 1347041 | P00338 | purified LDHA, NADH/diaphorase-resazurin fluorescence; hits give low values | activity change, % (values are at about 110 or 230 µM); in the data active = activity change below about -30%; inconclusive = mostly about -25% to -30%;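 also: plate controls were DMSO wells for no effect and wells without enzyme for full effect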
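Resorufin fluorescence (ex540/em590), read at 0 and 20 min after diaphorase/resazurin addition, reports the NADH left after a 5 min room-temperature reaction of 2 nM human LDH5 with 0.06 mM NADH and 0.2 mM pyruvate.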
KCNH2 WT inh: blocks the wildtype human KCNH2 potassium channel. U2OS, BacMam KCNH2, thallium flux FluxOr; hits give low values. activity change, % at 1.84 µM. 340,000 tested, 0.37% active. AID 720551;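 active = maximum activity change below -70%; inconclusive = maximum activity change between -70% and -50%; inactive = maximum activity change above -50%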; also: % is scaled to controls: 0 for no effect and ±100 for the full control effect
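U2OS cells transduced with wild-type KCNH2 virus are loaded with FluxOr dye for 45 min, and thallium flux is measured in kinetic reads before and after stimulation buffer. Rate constants are normalized to DMSO controls.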
An asterisk follows results filed as active; i = inactive; ? = inconclusive; / = no result given; [ ] = dose if it differs, or a comment.

SMILES	ALOX12 inh	BCR signal inh	ClpP mod	KCNH2 3.1 inh	LDHA inh	KCNH2 WT inh
CC(Sc1ccc2c(c1)OCCCO2)C(=O)c1ccc(F)cc1 (stereo not given)	7%	/	/	/	5	/
Cc1[nH]c2ccccc2c1C(=O)C(C#N)C(=O)C1CC=CCC1 (stereo not given)	?	/	/	/	-4	/
CCOC(=O)c1cc(C#N)c(N2CCN(c3ccccn3)CC2)nc1-c1ccccc1	22%	1%	/	-94*	-1	4
Oc1ccc(-c2cn3cc(C(F)(F)F)ccc3n2)cc1	2%	?	28µM*	-1	-5	15
OCC1(CCOc2ccccc2)CCN(Cc2ccc3c(c2)OCCO3)CC1	4%	1%	1%	-48	-5	5
N#Cc1c(-c2ccccc2)nc(SCc2cccc(Cl)c2)[nH]c1=O	40µM*	14%	-2%	-4	-7	-5
Cc1ccc2[nH]c(=O)c(CN(CCO)C(=O)N(C)C)cc2c1	15%	/	28µM*	-8	-16	-15
Fc1ccc(CNC(=S)NCc2ccccc2)cc1	?	-1%	1%	0	-4	-32
COc1ccc(CSC(=S)NNc2ccccc2)cc1	22µM*	/	0%	-2	1	0
CCOc1cc(C(=O)Nc2ccc(S(=O)(=O)Nc3cc(OC)nc(OC)n3)cc2)cc(OCC)c1OCC	-26%	/	-1%	/	-5	/
Cc1[nH]c2ccccc2c1C(=O)C(=O)NCC1CCN(C)CC1	-20%	/	/	/	-2	/
CCc1ccc(N2C=C(C(=O)OC)C(c3ccccc3F)C(C#N)=C2N)cc1 (stereo not given)	45µM*	/	-13%	/	-3	/
COc1cc(CCC(=O)O)cc2c1OCO2	?	/	/	/	5	/
O=S(Cc1ccc(Br)cc1)Cc1nnc(SCc2ccc(Br)cc2)n1-c1ccccc1 (stereo not given)	-24%	?	-2%	-74*	2	-16
CCCCn1cnc2c1c(=O)n(CC(=O)Nc1ccc(F)c(Cl)c1)c(=O)n2CC(C)C	?	/	/	/	12	/
Clc1ccc(C2[C@H]3CN(CC4CCCCC4)[C@H](c4ccccc4)C34CC2(c2ccccc2)C4)cn1 (stereo not given in full)	-30%	7%	-1%	-210*	-2	8
CCn1cc(C(=O)NCc2ccco2)c(=O)c2cc(F)c(N3CCN(C(=O)c4ccco4)CC3)cc21	36%	-4%	28µM*	14	2	3
CCOC(=O)c1nnn(-c2nonc2-n2cccc2)c1C	-26%	8%	1%	/	-2	11
Cc1ccc2c(=O)c(-c3nc(-c4ccc(Cl)cc4)no3)cn(CC(=O)NCc3ccco3)c2n1	20µM*	/	/	/	-6	/
CCc1cc2c3c(c(=O)oc2cc1O)CCCC3	32%	-1%	10µM*	-9	-3	20
CC1(C)CC(=O)C/C(=N/NC(=O)CCc2ccccc2)C1	67%	/	/	/	0	/
O=C(O)CCCC(=O)Nc1ccc(OCc2nc3ccccc3s2)cc1	?	?	/	-9	-6	i
Cc1ccc(C)c(N2CCN(CCCNC(=O)Cn3c(-c4cccs4)cc4ccccc43)CC2)c1	3%	/	28µM*	/	-2	/
COc1ccc(C(=O)N2CCc3nc(C(C)C)nc(-c4ccc(O)cc4)c3C2)cc1	10%	/	/	/	/	/
O=c1[nH]c2cc3c(cc2cc1CN(Cc1nnnn1C1CCCC1)C1CCCC1)OCCO3	-3%	-17%	32µM*	-7	4	-1
SMILES	ALOX12 inh	BCR signal inh	ClpP mod	KCNH2 3.1 inh	LDHA inh	KCNH2 WT inh
Cc1ccc(-c2cc(C(=O)Nc3nnc(C4CC4)s3)c3ccccc3n2)o1	7.9µM*	/	/	/	3	/
O=S1(=O)N[C@@H](Cc2ccccc2)COc2cc(NCCCN3CCOCC3)ccc21	50µM*	/	/	/	/	/
Cn1c(=O)c2c(nc(NCCc3ccccc3)n2CC(=O)O)n(C)c1=O	?	/	/	/	3	/
O=C(Nc1ccc2oc(-c3cccnc3)nc2c1)c1ccccc1I	32%	/	/	/	7	/
CCC1S/C(=N/C(=O)NC2CCCCC2)NC1=O (stereo not given)	0%	-14%	1%	0	-2	7
O=C(Cc1ccccc1)NCCCNC(=O)Cc1ccccc1	3%	/	28µM*	-17	-6	19
CC(C)COc1nc2ccccc2nc1C(C#N)C(=O)NCc1ccccc1 (stereo not given)	-20%	/	/	/	-3	/
CCN(CC(=O)NCCc1ccc(F)cc1)Cc1nc2ccccc2c(=O)[nH]1	3%	2%	-1%	6	-9	12
COc1ccc2c(C)cc(N3CCN(c4ccc(F)cc4)CC3)nc2c1	-8%[57.4 µM]	?	28µM*	-91*	-5	-35
O=C(CSc1nncn1-c1cccc(Cl)c1)Nc1ccccc1C(=O)NCCc1ccccc1	-2%	/	/	/	9	/
O=C(NC(=S)Nc1ccccc1N1CCN(C(=O)c2ccccc2)CC1)c1cccs1	16µM*	14%	2%	7	-3	-9
O=C(O)C/C(=C/c1ccc(Cl)cc1)c1nc2ccccc2s1	?	/	/	/	5	/
O=C(Nc1ccc2c(c1)C(=O)N(CC1CCCO1)C2=O)c1cccc(Br)c1 (stereo not given)	3%	-18%	32µM*	-38	0	4
COC(=O)C1=C(C)N(Cc2ccccc2)C(=S)NC1c1cccc(Br)c1 (stereo not given)	40µM*	/	/	/	/	/
COc1ccc(C(=O)C2CCCN(Cc3cccn3-c3nccs3)C2)cc1F (stereo not given)	-8%	-25%	0%	-117*	1	-103*
CCC(NC(=O)C1CCC1)c1ccccc1 (stereo not given)	0%	-5%	-1%	8	-9	2
CN(C)c1ccc(/C=C2/C[N+](C)(C)C/C(=C/c3ccc(N(C)C)cc3)C2=O)cc1	50µM*	/	1%	/	9	45
Cc1ccc(-c2nc3cc(NC(=O)C(C)C)ccc3o2)cc1	0%	?	14µM*	-12	-2	2
Cc1oc2cc(OS(=O)(=O)c3cccs3)ccc2c(=O)c1-c1ccccc1	?	/	/	/	0	/
COc1ccc2nc(SCC(=O)N3CCCCCC3)c(C#N)cc2c1	-3%	0%	-16%	-88*	-4	3
Cc1ccc(-n2c(C3CCN(C(=O)Cc4cccc(F)c4)CC3)n[nH]c2=O)cc1	-16%	/	/	/	/	/
CSc1ccccc1NC(=O)CN(C)Cc1ccc(Br)cc1	-2%	?	-8%	3	-3	0
Cc1ccc(C(=O)N/C(=C\c2cccs2)C(=O)NCCCn2ccnc2)cc1C	9%	?	-1%	?	-8	-75*

Bioassay records from PubChem.
